Experimental data published in PubChem BioAssay AID652115 (Broad Institute, 2013).
“And” between values parts separate entries of the source, which are not always exact repeats. Equal values may be shown once. The whole screen tested about 330,000 compounds, of which about 3,800 (1.2%) were called active. Rule as the data show it: active = inhibition above about 15%; inconclusive = no clear call, values can overlap the other calls; inactive = below that. The entries come from a sample that favours actives as a whole. A structure can be active in one record and inactive in another.

These molecules were tested against NAD-dependent protein deacylase sirtuin-5, mitochondrial (Homo sapiens) (UniProt Q9NXA8) (assay: blockers of sirtuin-5 deacylase activity – biochemical, fluorescence imaging, single point, set 5, primary screen (AID 652115)). Details: Purified SirT5, succinyl-peptide AMC, trypsin-coupled fluorescence; at 15 µM; stronger effect = higher value.
Sequence of NAD-dependent protein deacylase sirtuin-5, mitochondrial (Homo sapiens) (Q9NXA8 whole entry, looked up): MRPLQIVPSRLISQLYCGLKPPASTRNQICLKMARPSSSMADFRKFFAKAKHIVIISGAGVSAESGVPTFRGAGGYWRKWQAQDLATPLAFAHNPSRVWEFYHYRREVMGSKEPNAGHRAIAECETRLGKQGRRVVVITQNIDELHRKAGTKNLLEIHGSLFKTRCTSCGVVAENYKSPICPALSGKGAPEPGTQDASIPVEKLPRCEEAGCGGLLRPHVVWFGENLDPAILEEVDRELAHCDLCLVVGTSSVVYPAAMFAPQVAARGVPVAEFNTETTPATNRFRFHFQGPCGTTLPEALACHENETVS

Row | SMILES | inhibition
1 | Cc1cc(C=O)c(C)n1-c1ccc(NC2CCCCC2)c([N+](=O)[O-])c1 | 2.63% (inactive)
2 | Cc1ccc(C)c(NC(=O)c2ccc3nccnc3c2)c1 | 0.033% (inactive)
3 | Cc1ccc(C(=O)NCC(=O)NCc2cc(=O)n(C)c(=O)n2C)cc1 | 31.9% (active)
4 | COc1ccc(CCNS(=O)(=O)c2ccc(F)cc2)cc1OC | -1.59% (inactive)
5 | OC[C@@H]1[C@H](c2ccc(Br)cc2)[C@@H]2CN(Cc3ccccn3)CCCCN12 | 3.43% (inactive)
6 | O=C(c1cccc(S(=O)(=O)N2CCCC2)c1)N(Cc1ccco1)C1CCS(=O)(=O)C1 (stereo not given) | 18.1% (active)
7 | COc1ccccc1-c1ccc([C@H]2[C@H](CO)N(C(=O)C3CC3)C23CN(C(C)=O)C3)cc1 | 2.52% (inactive)
8 | Cn1cnc(CCNC(=O)C[C@H]2CC[C@@H]3[C@H](COC[C@@H](O)CN3C(=O)Nc3ccc(Cl)cc3)O2)c1 | 3.58% (inactive)
9 | C[C@@H]1CN([C@@H](C)CO)S(=O)(=O)c2ccc(-c3cccc(F)c3)cc2O[C@@H]1CN(C)S(=O)(=O)c1ccccc1 | 12% (inactive)
10 | C[C@@H]1CN([C@@H](C)CO)C(=O)c2cc(C#CC3CCCCC3)cnc2O[C@H]1CN(C)S(=O)(=O)c1ccccc1 | 17.9% (active)
11 | N#C[C@@H]1[C@@H](c2ccccc2C2=CCCC2)[C@H](CO)N1C(=O)NC1CCCC1 | 1.76% (inactive)
12 | CS(=O)(=O)Nc1ccc2c(c1)[C@H]1C[C@@H](CC(=O)NCCc3ccccc3)O[C@@H](CO)[C@H]1O2 | 21.9% (active)
13 | C[C@H]1CN([C@@H](C)CO)S(=O)(=O)c2ccc(C#Cc3ccccc3)cc2O[C@H]1CN(C)S(=O)(=O)c1cn(C)cn1 | 2.56% (inactive)
14 | C[C@@H](NC(=O)C[C@H]1C[C@H]2c3cc(NC(=O)C4CCOCC4)ccc3O[C@H]2[C@@H](CO)O1)c1ccccc1 | -0.41% (inactive)
15 | CC(C)NC(=O)Nc1ccc2c(c1)C(=O)N([C@H](C)CO)C[C@H](C)[C@@H](CN(C)C)OCCCC[C@H](C)O2 | 0.043% (inactive)
16 | CN(c1ccccc1)S(=O)(=O)c1ccc(C(=O)NCCc2ccccc2)cc1 | -1.73% (inactive)
17 | Cc1noc(C)c1S(=O)(=O)Nc1ccc2c(c1)C(=O)N([C@H](C)CO)C[C@H](C)[C@H](CN(C)C(=O)NC1CCCCC1)OCCCC[C@H](C)O2 | 0.076% (inactive)
18 | COc1ccc2c3c([nH]c2c1)[C@H](CO)N(Cc1ccccc1)CC31CCN(C(=O)c2ccccn2)CC1 | -0.283% (inactive)
19 | O=C(N[C@@H]1CC[C@@H](CC(=O)N2CCc3ccccc3C2)O[C@H]1CO)C1CC1 | 3.34% (inactive)
20 | O=[N+]([O-])c1ccc2oc(-c3cccc(O)c3)nc2c1 | 18.3% (active)
21 | COc1ccccc1S(=O)(=O)N(C)C[C@H]1Oc2cc(C#CCC3CCCC3)ccc2S(=O)(=O)N([C@@H](C)CO)C[C@H]1C | 16.1% (active)
22 | Cc1noc(C)c1NC(=O)N[C@@H]1CC[C@H](CC(=O)Nc2ccccc2)O[C@H]1CO | 5.15% (inactive)

Row | SMILES | inhibition
23 | CN1c2ccc(-c3cccc(F)c3)cc2[C@@H]2[C@@H](CCN2C(=O)Nc2ccccc2F)[C@@H]1CO | -18.1% (inactive)
24 | C[C@@H]1CN([C@@H](C)CO)C(=O)c2cc(/C=C/c3ccccc3)cnc2O[C@H]1CN(C)C(=O)Nc1ccc(C(F)(F)F)cc1 | 8.54% (inactive)
25 | O=C(C[C@H]1CC[C@H]2[C@@H](COC[C@@H](O)CN2Cc2nccs2)O1)NCc1ccccc1Cl | 16.4% (active)
26 | Cc1cccc(-c2ccc([C@H]3[C@H](CO)N4CCCCN(S(=O)(=O)c5cn(C)cn5)C[C@@H]34)cc2)c1 | -2.31% (inactive)
27 | CCNC(=O)C[C@@H]1CC[C@@H]2[C@H](COc3ccc(NS(=O)(=O)c4ccccc4C)cc3C(=O)N2C)O1 | -4.85% (inactive)
28 | COc1ccc2c3c([nH]c2c1)[C@H](CO)N(C(=O)NC1CCCC1)CC31CN(C(=O)Nc2cccc(F)c2)C1 | 5.32% (inactive)
29 | C[C@H](CO)N1C[C@H](C)[C@@H](CN(C)Cc2ccc(C(=O)O)cc2)Oc2ccc(NC(=O)Cn3cnnn3)cc2CC1=O | 0.832% (inactive)
30 | O=c1ccc2c(-c3ccccc3S(=O)(=O)O)c3ccc(O)c(O)c3oc-2c1O | 15.8% (active)
31 | CC=Cc1ccc2n(c1=O)C[C@H]1[C@H](CO)[C@@H](C(=O)NCC3CC3)N(Cc3nccs3)[C@@H]21 (mixture of isomers) | 1.01% (inactive)
32 | CCCC#Cc1ccc([C@H]2[C@@H](CO)N3CCCCN(S(=O)(=O)CC)C[C@H]23)cc1 | -3.78% (inactive)
33 | Cc1noc(C)c1S(=O)(=O)N(C)C[C@@H]1OCCCC[C@@H](C)Oc2ccc(NC(=O)c3ccccc3)cc2C(=O)N([C@H](C)CO)C[C@H]1C | 0.24% (inactive)
34 | COc1ccc(S(=O)(=O)NCC(=O)NCc2cc(=O)n(C)c(=O)n2C)cc1F | -2% (inactive)
35 | O=C(C[C@H]1C=C[C@H](NC(=O)Cc2ccccn2)[C@@H](CO)O1)NCCc1ccccc1 | 6.76% (inactive)
36 | C[C@H]1CN([C@@H](C)CO)S(=O)(=O)c2ccc(C#CC3CCCC3)cc2O[C@H]1CN(C)C(=O)Cc1ccncc1 | -0.107% (inactive)
37 | C[C@@H](NC(=O)C[C@H]1C=C[C@H](NC(=O)C2CCOCC2)[C@H](CO)O1)c1ccccc1 | 2.71% (inactive)
38 | CCOC(=O)CN1C(=O)C(O)(CC(=O)c2ccccn2)c2ccccc21 (stereo not given) | -3.62% (inactive)
39 | C[C@H](CO)N1C[C@H](C)[C@H](CN(C)S(=O)(=O)c2ccc(F)cc2)OCCCC[C@H](C)Oc2ccc(NS(=O)(=O)c3ccc(Cl)cc3)cc2C1=O | 17.6% (active)
40 | Cn1nnnc1SCC(=O)NNC(=O)c1ccc(Br)cc1 | 20.1% (active)
41 | CN(C)CC(=O)Nc1ccc2c(c1)[C@@H]1C[C@H](CC(=O)NCc3ccc(Cl)cc3)O[C@@H](CO)[C@@H]1O2 | 4.86% (inactive)
42 | CCCN(C)C[C@H]1Oc2ncc(C#CCOC)cc2C(=O)N([C@@H](C)CO)C[C@H]1C | 0.664% (inactive)
43 | COc1ccc(NC(=O)Nc2ccc3c(c2)C(=O)N([C@H](C)CO)C[C@@H](C)[C@H](CN(C)CC2CCCCC2)OCCCC[C@@H](C)O3)cc1 | -2.57% (inactive)
44 | COc1ccc(C2NC(=O)N(C)C(C)=C2[N+](=O)[O-])cc1 (stereo not given) | 2.48% (inactive)

Row | SMILES | inhibition
45 | Cc1sc2c(c1C)c(=O)n(-c1ccccc1)c(=O)n2CC(=O)NCC1CCCO1 (stereo not given) | -4.65% (inactive)
46 | O=C(N/N=C/c1ccco1)c1ccc(NC(=O)C2CC2)cc1 | 0.297% (inactive)
47 | C[C@H](CO)N1C[C@H](C)[C@@H](CN(C)C)Oc2ncc(-c3cccc(F)c3)cc2C1=O | -1.97% (inactive)
48 | CCNC(=O)C[C@H]1CC[C@@H]2[C@H](COC[C@H](O)CN2C(=O)Nc2c(C)noc2C)O1 | -2.07% (inactive)
49 | COCC(=O)N1CC(=O)N2[C@H](C1)[C@H](c1ccc(C#CC3CCCCC3)cc1)[C@@H]2CO | -2.8% (inactive)
50 | Cc1c(C(N)=O)sc2ncn(CCOc3ccccc3)c(=O)c12 | 25.5% (active)
51 | C[C@H]1CCCCO[C@@H](CN(C)Cc2ccc3c(c2)OCO3)[C@@H](C)CN([C@@H](C)CO)C(=O)c2cc(NC(=O)Nc3ccc(F)cc3)ccc2O1 | 1.57% (inactive)
52 | COc1ccc(S(=O)(=O)Nc2ccc3c(c2)C(=O)N([C@H](C)CO)C[C@@H](C)[C@H](CN(C)S(=O)(=O)c2ccc(Cl)cc2)OCCCC[C@@H](C)O3)cc1 | 13.8% (inactive)
53 | COc1ccc(Cn2c(=S)[nH]c3cc(C(=O)NCCCN4CCOCC4)ccc3c2=O)cc1 | -1.07% (inactive)
54 | C[C@H]1CN([C@@H](C)CO)S(=O)(=O)c2ccc(C#CCN(C)C)cc2O[C@@H]1CN(C)Cc1ccc(F)cc1 | -1.1% (inactive)
55 | COc1ccc2c3c(n(C)c2c1)[C@@H](CO)N(C(=O)Nc1cccc(F)c1)CC31CCN(Cc2nccs2)CC1 | 35.6% (active)
56 | Cc1ccc(NC(=O)c2csc3c2CCCC3)cc1 | -2.6% (inactive)
57 | O=C(Cc1ccc([N+](=O)[O-])cc1)NCCS(=O)(=O)N1CCN(c2ccccc2)CC1 | -5.2% (inactive)
58 | C[C@H]1CN([C@@H](C)CO)C(=O)c2cccc(NC(=O)Nc3ccc(C(F)(F)F)cc3)c2O[C@H]1CN(C)C(=O)NC1CCCCC1 | 2.24% (inactive)
59 | C[C@H](CO)N1C[C@H](C)[C@H](CN(C)CC2CCCCC2)OCCCC[C@H](C)Oc2ccc(NS(=O)(=O)c3ccc(F)cc3)cc2C1=O | 13.2% (inactive)
60 | C[C@@H]1CN([C@@H](C)CO)S(=O)(=O)c2ccc(C#CCC3CCCC3)cc2O[C@@H]1CN(C)C | 2.36% (inactive)
61 | CCC(=O)N1[C@@H]2CN(C(=O)Nc3ccc(Cl)cc3)c3ccccc3[C@@H]2[C@@H]1CO | -1.71% (inactive)
62 | C[C@@H]1CN([C@H](C)CO)S(=O)(=O)c2ccc(C#CC3CCCCC3)cc2O[C@H]1CN(C)C(=O)Cc1ccncc1 | 0.678% (inactive) and -0.925% (inactive) and 15.2% (active)
63 | Cc1ccc(NC(=O)Cn2sc3ccccc3c2=O)cc1 | 19.6% (active)
64 | O=C(c1cccnc1)N1CC2(C1)[C@@H](c1ccccc1)[C@H](CO)N2C(=O)C1CCC1 | -1.71% (inactive)
65 | COC(=O)c1ccc(CSc2nnc(N)s2)o1 | 16% (active)
